The list is not random: actives were taken first. Their share in the collection is about 2.2%.
EWS-Fli inh = blocks EWS/Fli oncoprotein-driven transcription; A673 NR0B1-luciferase reporter, viability-normalised; 0.67% of 350,000 active; inhibition, % at 12.6 µM;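 active = mean inhibition of at least 50% after viability correction, with every replicate also passing that limit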;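 note: firefly luciferase signal divided by Alamar Blue viability fluorescence both relative to DMSO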
PGC1a acetyl inh = lowers PGC1a acetylation signal in U2OS cells; AlphaScreen anti-acetyl-lysine; with virally co-expressed GCN5 acetyltransferase; inhibition, % at 15.6 µM; 0.17% of 350,000 active;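 active = every replicate shows inhibition of at least 40%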;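 note: 0% = neutral control wells and 100% = positive control wells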
TRPM1 prom inh = inhibitors of MITF-driven TRPM1 promoter in melanoma cells; AID 488899; SK-MEL-5 TRPM1 promoter luciferase, 24 h; inhibition, % at 12.5 µM; 0.83% of 330,000 active;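 active = mean inhibition across replicates of 60% or more, whatever share of single replicates reaches that level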
PAX8 inh HTS = PAX8 transcriptional activity inhibition | AID 652154 | inhibition, % at 12.6 µM | RMG-I TPO-luciferase reporter, SteadyGlo, 24 h | 1.2% of 360,000 active;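 active = mean replicate inhibition at least 60% with every replicate also reaching 60%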;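 note: luciferase light reporting Pax8 driven TPO promoter activity; plate controls were median of neutral control wells for no effect and mitoxantrone controls for full effect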
LGR2 antag = blocks bursicon-induced cAMP signaling via Drosophila LGR2 | HEK293 LGR2, CRE-luciferase, bursicon-stimulated, 4 h | inhibition, % at 9.99 µM | 0.35% of 380,000 active;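 active = drop in luminescence signal, shown as inhibition above about 50% in the replicate tests, limit read from the data, passing the limit was not always enough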;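 note: agonist challenge used bursicon conditioned medium at about half maximal strength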
EBV LMP1 NFkB = Epstein-Barr LMP1 NF-kappaB reporter inhibition | LMP1-induced NF-kappaB luciferase reporter cells, luminescence | inhibition, % at 12.5 µM | 0.69% of 350,000 active; in the data active = inhibition above about 41%;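 note: 0% = neutral control wells and 100% = reference inhibitor control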
The depositor's hits bear a star; ? = inconclusive; · = not tested or not shown.

SMILES	EWS-Fli inh	PGC1a acetyl inh	TRPM1 prom inh	PAX8 inh HTS	LGR2 antag	EBV LMP1 NFkB
COc1ccc(OCC(=O)N2c3ccccc3CCc3ccccc32)cc1	·	-7	-5	-98	5	4
COc1ccc2c3c([nH]c2c1)[C@@H](CO)N(C(=O)Nc1ccc(F)cc1)CC31CN(C(=O)Cc2ccncc2)C1	-4	13	·	·	-3	·
CC[C@@]1(O)C(=O)OCc2c1cc1n(c2=O)Cc2cc3c(N)cccc3nc2-1	?	·	80*	99*	·	83*
O=C(NN=Cc1c(O)ccc2ccccc12)c1ccc2c(c1)OCO2	21	·	?	12	-16	74*
CN(CCC#N)C(=O)COC(=O)c1ccc(Cl)c(S(N)(=O)=O)c1	·	-4	1	11	·	6
O=C(COC(=O)CCN1C(=O)/C(=C\C=C\c2ccccc2)SC1=S)Nc1ccc(Br)cc1	40	-5	64*	-15	-7	13
C[C@@H]1CCCCO[C@@H](CN(C)Cc2ccncc2)[C@H](C)CN([C@@H](C)CO)C(=O)c2cc(NC(=O)c3ccccc3)ccc2O1	0	24	·	8	-22	·
C[C@H]1CCCCO[C@@H](CN(C)C(=O)Nc2ccc(C(F)(F)F)cc2)[C@@H](C)CN([C@@H](C)CO)C(=O)c2cc(NS(=O)(=O)c3ccc(F)cc3)ccc2O1	-7	1	·	-21	5	·
CCC(=O)Nc1ccc2c(c1)C(=O)N(C)C[C@H](OC)[C@@H](C)CN(Cc1cccc(F)c1)[C@H](C)CO2	7	4	·	0	6	·
CCCN(C)C[C@@H]1Oc2cc(C3=CCCCC3)ccc2S(=O)(=O)N([C@@H](C)CO)C[C@@H]1C	9	-13	·	25	13	·
C[C@H](CO)N1C[C@H](C)[C@@H](CN(C)S(C)(=O)=O)Oc2c(NC(=O)c3nc4ccccc4s3)cccc2C1=O	-4	-8	·	·	9	·
CN(C)C(=O)[C@H]1[C@H](CO)[C@H]2Cn3c(ccc(-c4cccnc4)c3=O)[C@@H]1N2C(=O)NC1CCCC1	5	·	·	-8	-4	·
O=C(Nc1ccc(C(F)(F)F)cc1)N[C@@H]1CC[C@@H](CCn2cc(C3(O)CCCC3)nn2)O[C@H]1CO	1	3	·	12	3	·
COc1ccc(-c2cc3cc(F)ccc3cn2)cc1	11	-9	-61	-132	-10	-53
C[C@H](CO)N1C[C@H](C)[C@H](CN(C)Cc2ccc(C(F)(F)F)cc2)OCCCC[C@H](C)Oc2ccc(NS(=O)(=O)c3ccccc3)cc2C1=O	10	1	·	99*	17	·
CCc1ccc(CNC(=O)C2CCN(S(=O)(=O)N3CCCCC3)CC2)cc1	-8	-4	·	81*	2	-12
O=c1[nH]c(=O)n(C2OC(CO)C(O)C(O)C2O)cc1F (centres undefined)	6	·	·	·	·	·
CN(C)CC1CC/C(=C\c2ccc(O)cc2)C1=O (centres undefined)	44	·	·	49	9	-36
C[C@H]1CN([C@@H](C)CO)C(=O)Cc2cc(NC(=O)C3CC3)ccc2O[C@H]1CN(C)S(=O)(=O)c1cccs1	-5	9	·	-14	7	·
CCN(Cc1ccccc1)S(=O)(=O)c1ccc(C(=O)N(CCCN(C)C)c2nc3cc4c(cc3s2)OCO4)cc1	15	-3	93*	-4	12	-2
CNC[C@H]1OCCCC[C@H](C)Oc2ccc(NC(=O)Cc3ccccc3)cc2C(=O)N([C@H](C)CO)C[C@@H]1C	-3	11	·	-21	-16	·
COc1cccc(/C=N/NC(=O)CSCC(=O)Nc2ccccc2)c1O	8	10	15	·	11	47*
NNC(=O)c1[nH]c2ccc(Cl)cc2c1-c1ccccc1	17	·	6	66*	0	5
COCCn1c(SCC(=O)NCc2ccco2)nnc1-c1c[nH]c2ccccc12	2	12	-3	3	-11	73*
O=C1Nc2cc(C(=O)NCCN3CCCCCC3)ccc2S/C1=C/c1ccccc1F	73*	-12	·	51	-2	-138
SMILES	EWS-Fli inh	PGC1a acetyl inh	TRPM1 prom inh	PAX8 inh HTS	LGR2 antag	EBV LMP1 NFkB
C[C@H]1CCCCO[C@H](CN(C)Cc2ccc(C(F)(F)F)cc2)[C@@H](C)CN([C@@H](C)CO)C(=O)c2cc(NC(=O)Nc3ccc(F)cc3)ccc2O1	12	1	·	96*	-44	·
COc1ccc(S(=O)(=O)Nc2ccc3c(c2)C(=O)N([C@H](C)CO)C[C@@H](C)[C@H](CN(C)CC2CCCCC2)OCCCC[C@@H](C)O3)cc1	5	-33	·	19	12	·
Cc1noc(C)c1S(=O)(=O)N(C)C[C@@H]1OCCCC[C@H](C)Oc2ccc(NC(=O)Nc3ccc(F)cc3)cc2C(=O)N([C@H](C)CO)C[C@@H]1C	6	4	·	61*	3	·
Cc1ccc(C(=O)OCC(=O)NC(=O)NCc2ccccc2)cc1C	-1	4	2	-19	-2	2
CC(=O)[C@]12O[C@]3(COC[C@H](c4ccccc4)N3C1=O)[C@@H]1C(=O)N(C)C(=O)[C@@H]12	0	4	·	5	·	·
Cc1cc(/C=N/n2cnnc2)c(C)n1-c1ccc(OCc2ccc(Cl)cc2Cl)cc1	·	25	92*	·	·	31
CCN1CCN(c2nc(-c3cccs3)nc3ccccc23)CC1	-14	·	2	134*	-11	-26
C[C@H](CO)N1C[C@H](C)[C@@H](CN(C)C(=O)Nc2cccc3ccccc23)Oc2ccc(NC(=O)Cc3ccccc3)cc2C1=O	·	·	·	·	-16	·
Cn1c2ccccc2c2ccc3c(c21)C(=O)C=CC3=O	-5	-2	89*	0	30	8
COc1ccccc1NC(=O)C[C@H]1CC[C@H]2[C@@H](COc3ccc(NC(C)=O)cc3C(=O)N2C)O1	-1	4	·	·	-9	·
Fc1cccc(Cl)c1/C=C/c1cnc2ccccc2n1	82*	·	3	-5	91*	1
COc1ccc(/C=C2\CN(Cc3ccccc3)C/C(=C\c3ccc(OC)c(O)c3)C2=O)cc1O	62*	·	98*	90*	33	86*
CCN1[C@@H]2c3ccc(/C=C/c4ccccc4)c(=O)n3C[C@H]1[C@H](CO)[C@H]2C(=O)NCc1ccccn1	0	·	·	-9	0	·
CCN1CCN(c2ncnc3scc(-c4ccc(OC)cc4)c23)CC1	0	2	-1	5	-11	4
CC(C)(C)C(=O)Nc1cc2nn(-c3ccccc3)nc2cc1Cl	·	-9	85*	74*	·	75*
C[C@H](CO)N1C[C@H](C)[C@@H](CN(C)Cc2ccc(C(=O)Nc3ccccc3N)cc2)Oc2ccc(N(C)C)cc2C1=O	?	-4	·	29	16	·
CCN1CCN(C2=C(NS(=O)(=O)c3ccc(NC(C)=O)cc3)C(=O)c3ccccc3C2=O)CC1	-4	6	40	21	14	-5
Cc1cccc(OC(=O)Cn2c(C(F)(F)F)nc3ccccc32)c1	·	-13	4	·	·	2
CC1=NN(c2nc(-c3ccc(C)cc3)cs2)C(=O)C1N=Nc1cccc(O)c1 (centres undefined)	2	22	7	11	0	5
CCC(=O)Nc1ccc2c(c1)OC[C@@H](C)N(C(=O)c1ccc(F)cc1)C[C@H](C)[C@H](OC)CN(C)C2=O	0	0	·	5	-11	·
